Assay results from the supplement of paper PMC8726507.
A number with no mark means an inactive call.

test system: Plasmodium falciparum NF54-HGL (transmission to Anopheles stephensi); experiment: percentage of barcode signal found in uninfected mosquitoes (transmission-blocking activity); higher = stronger blocking of transmission to mosquito, active = 80 or more; conditions: 10 µM; gametocyte preincubation time 24 h; readout time post-feed 8 days
Description: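 The mixture was fed to Anopheles stephensi in 96-well plates as blood meals tagged with DNA-barcoded Asaia bacteria. Eight days later, mosquitoes were classed infected or uninfected by luminescence (mean + 5 SD of unfed controls). Barcodes were quantified by Luminex MagPlex-TAG in the pooled uninfected and infected Asaia cultures, background-corrected, and the score is % of barcode signal in uninfected mosquitoes = 100*Iu/(Iu+Ii).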

Point of comparison: `Nc1c2c(nc3sc4c(c13)CCCC4)CCCC2`, “percentage of barcode signal found in uninfected mosquitoes” value (“percentage of barcode signal found” below) 42%. Against it:
- CC(C)(C)C(O)C(Oc1ccc(-c2ccccc2)cc1)n1cncn1 (centres undefined) — lower, -1.02%
- Cc1cc(C2=NOC(c3cc(Cl)c(F)c(Cl)c3)(C(F)(F)F)C2)ccc1C(=O)NCc1ccc2c(c1)C(C)(C)OB2O (centres undefined) — higher, 43.3%
- Cc1nn(Cc2ccccc2)c(Cl)c1C(=O)NC1CCCCCC1 — lower, 2.01%
- CC1COC(Cn2cncn2)(c2ccc(Oc3ccc(Cl)cc3)cc2Cl)O1 (centres undefined) — lower, 19.1%
- CC1(C)OB(O)c2ccc(C3=NOC(c4cc(Cl)c(F)c(Cl)c4)(C(F)(F)F)C3)cc21 (centres undefined) — lower, -4.84%
- CO/C=C(/C(=O)OC)c1ccccc1Oc1cc(Oc2ccccc2C#N)ncn1 — higher, 69.5%
- CCc1nn(C)c(C(=O)NCc2ccc(Oc3ccc(C)cc3)cc2)c1Cl — lower, 25.8%

same assay, conditions: 20 µM; gametocyte preincubation time 24 h; readout time post-feed 8 days

Point of comparison: `CO[C@@H]1CN(c2ccc(C#CC3(O)CN4CCC3CC4)c(Cc3ccccc3)n2)C[C@H]1O` (some centres undefined), “percentage of barcode signal found” value 43%. Against it:
- O=C1O[C@@H](CO)CN1c1cc(F)c(C2=CCN(Cc3ccccc3)CC2)c(F)c1 — lower, 0.248%
- O=C1O[C@@H](COc2ccon2)CN1c1cc(F)c(C2=CCN(Cc3ccccc3)CC2)c(F)c1 — lower, 29.7%
- Cc1cccc(C(=O)Nc2ccnc(N(C)C3CCN(CC(C)C)CC3)c2)c1 — higher, 46.4%
- Cc1nn(C)c(C)c1NS(=O)(=O)c1c(Cl)cc(-c2ccnc(N3CCNCC3)c2)cc1Cl — higher, 48.9%

In the case of `CO/N=C(\C(=O)OC)c1ccccc1CO/N=C(\C)c1cccc(C(F)(F)F)c1`, the “percentage of barcode signal found” value is reported as 83.6% (active).
